Measured values from PubChem BioAssay (NCATS).
Activity calls are given as the source filed them. Where a call stands in place of a potency, no number is given. Calls come from the whole dose curve; as a rule, active = well fitted cell-killing curve with a large enough effect; inconclusive = small, poorly fitted or top-dose-only effect, or effect the other way; inactive = flat fitted curve, though single readings scatter.

Assay: MultiTox-Fluor Cytotoxicity Assay - LYMP1-003 - Dead Cells (AID 961);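 note: cells exposed to compound for 16 h at 37 °C; nearly all actives have a fitted effect of over 70% in size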
Settings: LYMP1-003 lymphoblastoid cells, dead-cell protease fluorescence; series mostly up to 92.2 µM
Description: NIH Chemical Genomics Center [NCGC]
NIH Molecular Libraries Screening Centers Network [MLSCN]
National Institutes of Environmental Health Sciences [NIEHS]
National Toxicology Program [NTP]
We have developed a 1536-well cell-based assay for quantitative high throughput screening (qHTS) against a number of cell lines to determine in vitro cytotoxicity of small molecules. This particular assay uses a human lymphoblastoid cell line (LYMP1-003) purchased from Coriell Institute.
NCGC Assay Protocol Summary:
The MultiTox-Fluor Cytotoxicity Assay (Promega) is a homogeneous method to simultaneously measure the relative number of live and dead cells in culture by detecting changes in cell membrane integrity. There are two fluorogenic peptide substrates in the assay reagent. Viable cells are determined when the cell-permeant substrate (GF-AFC) enters the cell and is cleaved by protease from live cells resulting in liberated fluorophore. This live-cell protease activity restricted to viable cells is proportional to cell number. The dead cells are determined by using fluorogenic cell-impermeant peptide substrate (bis-AAF-R110) which cleaved by dead cell proteases leaking from damaged cell membrane.
Using the MultiTox-Fluor Cytotoxicity Assay, the relative number of dead cells was measured in the lymphoblastoid cell line with complete culture medium following compound treatment for 16 hours. The assay was performed in opaque black Kalypsys 1536-well plates. In the screen, tetraoctylammonium bromide was used as positive control. Library compounds were measured for their ability to cause acute toxicity in the cell line, as reflected by an increase in dead cell protease activity, in a concentration-dependent manner. Data were normalized to the controls for basal activity (DMSO only) and 100% stimulation (15 uM tetraoctylammonium bromide). AC50 values were determined from concentration-response data modeled with the standard Hill equation.
qHTS protocol for MultiTox-Fluor Cytotoxicity assay
[Step] [Parameter] [Value] [Description]
1. Reagent; 5 uL; 2500 lymphoblastoid cells/well
2. Time; 5 hr; 37 C incubation
4. Controls; 23 nL; Tetraoctylammonium bromide 6.4pM to 92 uM
5. Time; 16 hr; 37 C incubation
6. Reagent; 5 uL; MuliTox-Fluor Assay reagent
7. Time; 60 min; Room Temperature
8. Detection; dead-cell fluorescence (Ex/Em=485/520); EnVision plate reader
Keywords: cytotoxicity, lymphoblastoid cell line, fluorescence, NTPHTS, NTPHTS_NCGC, NIEHS, EPA, DSSTox, MLSMR, MLSCN, NIH Roadmap, qHTS, NCGC
With `N#CCc1ccccc1` the Potency was “inactive”. With `CN(C)C(=O)Nc1cccc(C(F)(F)F)c1` the Potency was “inactive”. With `CCC[N+](=O)[O-]` the Potency was “inactive”. In the case of `Nc1ccc(-c2ccccc2)cc1`, the Potency is reported as “inactive”. For `CC(C)C#N`, the Potency was “inactive”. In the case of `[O-][Cl+2]([O-])O`, the Potency is reported as “inactive”. For `CCCCCc1cc(O)cc(O)c1`, the Potency was “inactive”. With `Nc1ccc(Cc2ccc(N)c(Cl)c2)cc1Cl` the Potency was “inactive”. For `CC(C)OS(C)(=O)=O`, the Potency was “inactive”. With `ClCCCCl` the Potency was “inactive”. In the case of `N#C/C=C/C#N`, the Potency is reported as “inactive”. With `CC(Cl)CCl` (stereo not given) the Potency was “inactive”. For `O=P(OCCCl)(OCCCl)OCCCl`, the Potency was “inactive”. In the case of `O=C(O)CBr`, the Potency is reported as “inactive”. In the case of `CC(C)(C)C(O)(CCc1ccc(Cl)cc1)Cn1cncn1` (stereo not given), the Potency is reported as “inactive”. With `Cl/C=C\Cl` the Potency was “inactive”. For `OCCOCCO`, the Potency was “inactive”. In the case of `O=C(Cl)OCc1ccccc1`, the Potency is reported as “inactive”. In the case of `ClCCBr`, the Potency is reported as “inactive”. For `CCCN(CCC)c1c([N+](=O)[O-])cc(C(F)(F)F)cc1[N+](=O)[O-]`, the Potency was “inactive”. For `Cc1ccc2c(c1N)C(=O)c1ccccc1C2=O`, the Potency was “inactive”. For `ClCCOCOCCCl`, the Potency was “inactive”. With `BrCC(Br)(Br)Br` the Potency was “inactive”. In the case of `Nc1ncc([N+](=O)[O-])s1`, the Potency is reported as “inactive”. For `Nc1c(Cl)cc([N+](=O)[O-])cc1Cl`, the Potency was “inactive”. With `FC(Cl)(Cl)Cl` the Potency was “inactive”. For `ClP(Cl)(Cl)(Cl)Cl`, the Potency was “inactive”. For `Cc1ccc2c(C)cccc2c1`, the Potency was “inactive”. With `CCC(Cl)[N+](=O)[O-]` (stereo not given) the Potency was “inactive”. In the case of `CC(C)OC(=O)Cc1ccccc1`, the Potency is reported as “inactive”. In the case of `Oc1cccc(Cl)c1`, the Potency is reported as “inactive”. For `C=CCO`, the Potency was “inactive”. For `ClCC(Br)CBr` (stereo not given), the Potency was “inactive”. In the case of `Cc1ccc(N)cc1C`, the Potency is reported as “inactive”. For `N#CC(Br)Br`, the Potency was “inactive”. In the case of `CN(C)c1ccccc1`, the Potency is reported as “inactive”. In the case of `O=S(=O)(O)F`, the Potency is reported as “inactive”. In the case of `COc1cc(-c2ccc(N)c(OC)c2)ccc1N`, the Potency is reported as “inactive”. With `CCCBr` the Potency was “inactive”. With `Clc1ccc(C(Cl)(Cl)Cl)cc1Cl` the Potency was “inactive”.
